The text below walks through data of PubChem BioAssay (Tox21).

Several values for one entry are separate records, joined by “and”; a condition that tells them apart may be missing. Identical values can stand only once. Records with an inconclusive call do not appear. Some compounds were tested as several samples or in several runs, with calls that do not always agree. Activity calls are given as the source filed them. Unless noted, the call rests on the fitted dose curve; in most records, active means well fitted curve in the direction sought with a large enough effect in the repeat runs; inconclusive means weak or mixed curves; inactive means no such curve, though single readings can be large; an effect the other way counts as inactive or inconclusive.

Assay [1] in a line: qHTS assay to identify small molecule agonists of the estrogen related receptor signaling pathway with the pleiotropic PPARgamma coactivator (PGC) (AID 1224823). The essentials: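 PGC/ERR reporter cells were seeded, rested 6 h at 37 C/5% CO2, then exposed to compounds in DMSO by pin transfer for 18 h at 37 C. Luciferase activity was read as luminescence after One-Glo reagent and 30 min at room temperature.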
A general note: qHTS replaces the single test concentration by a dilution series.

Assay [2] deals with Luciferin 4-monooxygenase (Photinus pyralis) (UniProt P08659). In words: qHTS assay to identify small molecule inhibitors of firefly luciferase (AID 1224835). Further: nearly all actives have a fitted effect of over 25% in size. Further: potency means the concentration at half of the fitted maximal effect. The essentials: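 Inhibition of purified Photinus luciferase is measured by luminescence. Substrate levels (D-luciferin, ATP) sit at their KM values. Each compound is tested in a concentration series.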
Assay [3] can be described thus: qHTS assay to identify small molecule agonists of the constitutive androstane receptor (CAR) signaling pathway - cell viability counter screen (AID 1224836). Further: nearly all actives have a fitted effect of over 45% in size. The essentials: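 Double-stable HepG2 hepatoma cells (hCAR plus CYP2B6-2.2kb) are treated for 23 h at 37 C with test compounds in 15-point concentration series. PK11195 at 0.75 uM final is co-added. Cell viability is quantified by CellTiter-Fluor.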

Assay [4] in a line: qHTS assay to identify small molecule antagonists of the constitutive androstane receptor (CAR) signaling pathway - cell viability counter screen (AID 1224837). Further: nearly all actives have a fitted effect of over 45% in size. In outline:
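HepG2-CYP2B6-hCAR cells, 2500/well, 4 hr pre-incubation; compound titration, 15 conc.; CITCO 50 nM final; 23 hr, 37 C/5% CO2; CellTiter-Fluor, fluorescence intensity.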

Assay [5] deals with Nuclear receptor subfamily 1 group I member 3 (Homo sapiens) (UniProt Q14994). As to the kind of experiment: qHTS assay to identify small molecule antagonists of the constitutive androstane receptor (CAR) signaling pathway (AID 1224838).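 Further: HepG2 cells stably expressing hCAR with CYP2B6 luciferase reporter stimulated by CITCO; nearly all actives have a fitted effect of over 40% in size.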 In outline:
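HepG2-CYP2B6-hCAR cells; 4 h pre-incubation; cpd (15 conc) + CITCO 50 nM final; 24 h, 37 C/5% CO2; ONE-Glo, luminescence.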

The target is the same in assay [6]. As to the kind of experiment: qHTS assay to identify small molecule agonists of the constitutive androstane receptor (CAR) signaling pathway (AID 1224839). Further: nearly all actives have a fitted effect of over 15% in size. Further: potency means the concentration at half of the fitted maximal effect.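 On activation: HepG2 cells stably carrying human CAR and a CYP2B6 luciferase reporter.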 In outline:
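Readout: firefly luciferase luminescence via ONE-Glo. System: HepG2 double-stable for hCAR and CYP2B6-2.2kb. Conditions: 15-point compound titration, PK11195 at 0.75 uM final, 24 h incubation.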

Assay [7] can be described thus: qHTS assay to identify small molecule antagonists of the estrogen related receptor signaling pathway with the pleiotropic PPARgamma coactivator (PGC) from Tox21 10K library (AID 1224841; call rule not given here; further: actives are mostly falling curves and most rising ones were filed inactive; nearly all actives have a fitted effect of over 50% in size; further: potency means the concentration at half of the fitted maximal effect). In outline:
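PGC/ERR cell line, 2,000 cells/well; 6 h pre-incubation 37 C/5% CO2; compounds (DMSO) pinned in; 18 h, 37 C; One-Glo, 30 min RT; luminescence.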

Assay [8] in a line: qHTS assay to identify small molecule agonists of the estrogen related receptor signaling pathway with the pleiotropic PPARgamma coactivator (PGC) from Tox21 10K library (AID 1224842). Further: nearly all actives have a fitted effect of over 15% in size. In outline:
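Luminescence from One-Glo (30 min, room temperature) measured after PGC/ERR cells had 18 h at 37 C with pinned compound (23 nL in DMSO). Cells had been seeded at 2,000 per well and pre-incubated 6 h.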

For assay [9], the target named is Thyrotropin receptor (Homo sapiens) (UniProt P16473). In words: qHTS assay to identify small molecule agonists of the thyroid stimulating hormone receptor (TSHR) signaling pathway (AID 1224843; calls by dose curve; further: nearly all actives have a fitted effect of over 45% in size). In outline:
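HEK293 cells stably bearing the thyrotropin receptor were plated at 800 cells/well and challenged with compound (30 min, RT). Accumulated cAMP was quantified via cAMP-d2 competing for cryptate-tagged antibody.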

Assay [10] is described as follows: qHTS assay to identify small molecule agonists of the hypoxia (HIF-1) signaling pathway - cell viability counter screen (AID 1224844; calls by dose curve; further: nearly all actives have a fitted effect of over 50% in size). The essentials:
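ME-180 HRE-bla cells, 2,000/well, 0.5% dialyzed FBS; 5 hr settle, 17 hr compound at 37C/5% CO2; CCF4-AM reporter read first, then CellTiter-Glo luminescence after 30 min RT.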

Assay [11] can be described thus: qHTS assay to identify small molecule agonists of H2AX (AID 1224845; active means well fitted activation curve with a large enough effect in the signal ratio in the repeat runs, not every such curve was filed as active; the % refers to the signal ratio). The essentials: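 Phospho-H2AX Ser139 measured by HTRF (ex 320 nm; em 665 and 620 nm) after 24 hr antibody incubation. Compounds, 15 concentrations, 0.76% DMSO, were applied to CHO-K1 cells for 3hr at 37C before lysis.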
Assay [12] in a line: qHTS assay to identify small molecule agonists of the hypoxia (HIF-1) signaling pathway (AID 1224846; active means well fitted activation curve with a large enough effect in the signal ratio in the repeat runs, not every such curve was filed as active; the % refers to the signal ratio). In outline:
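Cell line: CellSensor HRE-bla ME-180; 2,000 cells/well; 0.5% dialyzed FBS; 5 h preincubation; DMSO compound pin transfer; 17 h, 37C, 5% CO2; CCF4-AM added; bla FRET signal scored for activation.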

Assay [13] is described as follows: qHTS assay to identify small molecule agonists of H2AX - cell viability counter screen (AID 1224847; calls by dose curve; further: nearly all actives have a fitted effect of over 30% in size; further: potency means the concentration at half of the fitted maximal effect). In outline: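 For this counter screen, overnight-attached CHO-K1 cells received test compounds (15 concentrations, 0.76% DMSO final); 3 hr later at 37C, CellTiter-Glo reagent was added and luminescence recorded after 30 min at room temperature.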
The nature of assay [14]: qHTS assay to identify small molecule antagonists of the estrogen related receptor (ERR) signaling pathway from Tox21 library (AID 1224848). Further: nearly all actives have a fitted effect of over 50% in size. Further: potency means the concentration at half of the fitted maximal effect. The essentials: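 Reading was by luminescence 30 min after ONE-Glo addition. Before that, ERR cells at 2,000 per well had rested 6 h at 37 C/5% CO2 and then received pin-tooled compounds in DMSO for 18 h at 37 C.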
Assay [15] is described as follows: qHTS assay to identify small molecule agonists of the estrogen related receptor (ERR) signaling pathway from Tox21 library (AID 1224849; calls by dose curve; further: nearly all actives have a fitted effect of over 15% in size). Particulars: ERR reporter cell line, ONE-Glo luciferase, 18 h; at 92.4 µM (top of the series) unless noted. The essentials: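 ERR cells, 6 h pre-incubation 37 C/5% CO2; cpd in DMSO pinned; 18 h 37 C; ONE-Glo added, 30 min RT; luminescence read. Agonist mode, qHTS.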

Assay [16] can be described thus: qHTS RealTime-Glo MT Cell Viability Assay in HepG2 cells - 24 hour (AID 1224867). Further: nearly all actives have a fitted effect of over 50% in size. In outline:
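HepG2 cells were seeded at 600 cells/well together with NanoLuc luciferase and a cell-permeant prosubstrate, preincubated 5 h at 37 C/5% CO2, then pin-dosed with compounds in DMSO. Nonlytic luminescence from viable cells was read at each time point.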

Assay [17] is described as follows: A CellTox Green Cytotoxicity Assay to monitor cytotoxicity in HEK293 cells - 0 hour (AID 1224869). Further: nearly all actives have a fitted effect of over 50% in size. In outline:
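Nonlytic real-time cytotoxicity: HEK293 + CellTox Green reagent plated, 5 h preincubation, pintool compound addition (23 nL in DMSO), 37 C for 40 h, fluorescence measured at successive time points.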

Assay [18] in a line: qHTS assay to identify small molecule antagonists of the estrogen related receptor (ERR) signaling pathway from Tox21 library - cell viability counter screen (AID 1224834). Further: nearly all actives have a fitted effect of over 30% in size. In outline:
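Fluorescence from CellTiter-Fluor gives the viability read-out, taken 30 min after reagent addition. Before that, ERR cells seeded 6 h earlier were incubated with compounds for 17.5 h at 37 C.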

Assay [19] is described as follows: qHTS assay to identify small molecule antagonists of the estrogen related receptor signaling pathway with the pleiotropic PPARgamma coactivator (PGC) from Tox21 10K library - cell viability counter screen (AID 1224840; active means well fitted cell-killing curve with a large enough effect in the repeat runs, not every such curve was filed as active; further: nearly all actives have a fitted effect of over 40% in size). In outline:
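PGC/ERR cells, 2,000/well; 6 h pre-incubation 37 C/5% CO2; cpd in DMSO via pin tool; 17.5 h 37 C; CellTiter-Fluor, 30 min; fluorescence.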

The nature of assay [20]: qHTS RealTime-Glo MT Cell Viability Assay in HEK293 cells - 32 hour (AID 1224868). In outline:
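HEK293 cells were seeded at 600 cells/well together with NanoLuc luciferase and cell-permeant prosubstrate, preincubated 5 h at 37 C/5% CO2, then given compound in DMSO by pintool. Luminescence from viable-cell prosubstrate reduction was read repeatedly over 40 h.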
On the % scale 0 is the no-effect control and ±100 the full control effect.

Thyrotropin receptor (Homo sapiens), sequence (P16473 whole entry, looked up): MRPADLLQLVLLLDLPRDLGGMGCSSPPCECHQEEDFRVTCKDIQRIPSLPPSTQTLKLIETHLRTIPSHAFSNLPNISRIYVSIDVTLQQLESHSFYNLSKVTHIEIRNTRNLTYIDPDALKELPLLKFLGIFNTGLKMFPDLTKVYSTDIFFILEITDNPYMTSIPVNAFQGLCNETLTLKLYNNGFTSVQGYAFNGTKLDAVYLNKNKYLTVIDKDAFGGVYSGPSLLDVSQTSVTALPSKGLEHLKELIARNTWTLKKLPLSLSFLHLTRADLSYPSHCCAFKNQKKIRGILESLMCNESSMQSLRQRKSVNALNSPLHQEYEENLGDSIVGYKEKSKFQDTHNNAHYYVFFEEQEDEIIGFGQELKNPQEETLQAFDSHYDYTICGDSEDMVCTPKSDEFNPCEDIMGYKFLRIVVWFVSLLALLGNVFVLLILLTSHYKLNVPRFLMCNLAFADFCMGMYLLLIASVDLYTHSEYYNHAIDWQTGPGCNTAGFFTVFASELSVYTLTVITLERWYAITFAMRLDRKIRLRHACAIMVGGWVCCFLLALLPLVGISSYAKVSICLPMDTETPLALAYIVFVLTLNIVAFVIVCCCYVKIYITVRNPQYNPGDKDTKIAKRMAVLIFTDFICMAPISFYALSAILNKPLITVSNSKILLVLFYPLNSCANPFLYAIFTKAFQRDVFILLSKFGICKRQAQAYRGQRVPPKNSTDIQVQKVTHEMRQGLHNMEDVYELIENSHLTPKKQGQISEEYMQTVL
Luciferin 4-monooxygenase (Photinus pyralis), sequence (P08659 whole entry, looked up): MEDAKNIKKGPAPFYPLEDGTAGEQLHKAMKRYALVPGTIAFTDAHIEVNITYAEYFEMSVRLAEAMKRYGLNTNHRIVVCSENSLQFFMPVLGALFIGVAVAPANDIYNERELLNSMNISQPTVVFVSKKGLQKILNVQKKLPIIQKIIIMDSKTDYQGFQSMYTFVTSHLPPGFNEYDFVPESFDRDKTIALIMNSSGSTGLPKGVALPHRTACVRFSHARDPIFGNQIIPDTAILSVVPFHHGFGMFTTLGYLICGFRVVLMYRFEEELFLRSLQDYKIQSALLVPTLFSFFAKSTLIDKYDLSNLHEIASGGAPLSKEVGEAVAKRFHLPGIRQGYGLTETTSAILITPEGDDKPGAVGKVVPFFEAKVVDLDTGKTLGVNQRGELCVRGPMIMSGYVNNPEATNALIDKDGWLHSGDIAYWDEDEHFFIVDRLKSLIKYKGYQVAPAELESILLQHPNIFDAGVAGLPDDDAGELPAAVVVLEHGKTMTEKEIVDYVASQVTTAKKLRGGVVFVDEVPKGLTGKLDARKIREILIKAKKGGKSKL
Nuclear receptor subfamily 1 group I member 3 (Homo sapiens), sequence (Q14994 whole entry, looked up): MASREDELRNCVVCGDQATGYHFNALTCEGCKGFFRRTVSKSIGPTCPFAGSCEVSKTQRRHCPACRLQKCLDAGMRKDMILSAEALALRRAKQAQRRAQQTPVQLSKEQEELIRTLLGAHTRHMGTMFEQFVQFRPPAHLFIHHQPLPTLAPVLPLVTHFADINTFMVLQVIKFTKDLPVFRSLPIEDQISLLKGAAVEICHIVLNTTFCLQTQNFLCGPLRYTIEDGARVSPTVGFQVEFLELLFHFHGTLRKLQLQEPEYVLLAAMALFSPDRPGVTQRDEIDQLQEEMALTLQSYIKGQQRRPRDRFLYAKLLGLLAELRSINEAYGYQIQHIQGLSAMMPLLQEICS

Take `CC(C)(c1ccc(O)cc1)c1ccc(O)cc1`: the call in [1], in assay [8], in [11] and in [12] was inactive. Besides, the Potency in assay [2] is 39.5 µM (active) and 36.2 µM (active); in assay [6] it was 30.3 µM (active) and 11.1 µM (active); in [7] it was 60.4 µM (active) and 60.4 µM [inhibitor] (active); in [13] it was “inactive and 103 µM (active)”; in assay [14], 30.3 µM (active). Further, the Potency entry in assay [3], in assay [4], in assay [5], in assay [9], in assay [10] and in assay [16] was “inactive” throughout. In assay [17], the Potency entry is “inactive”. Besides, the activity change, positive = activation in [15] is -29.8% (inactive) and -30.2% (inactive).

Take `Cc1ccc(=O)n(-c2ccccc2)c1`: the compound was called inactive in assay [1], in assay [8] and in assay [11]. Further, the Potency result in assay [18], in assay [2], in assay [3], in assay [4], in assay [5] and in [6] was “inactive” each time. Also, the Potency entry in assay [19], in assay [7], in assay [9], in assay [10], in [13] and in assay [14] was “inactive” throughout. For the same compound, the Potency entry in assay [16], in assay [20] and in [17] was “inactive” each time. The activity change, positive = activation in [15] was -0.153% [at 42.5 µM] (inactive).

With `COC(=O)[C@@H](N)Cc1ccc(O)c(O)c1`, the compound was classed as inactive in [1] and in assay [12]. Further, the Potency entry in [18], in [2], in assay [3], in assay [4], in assay [19] and in [7] was “inactive” each time. The Potency result in assay [9], in assay [10], in assay [13], in [14], in [16] and in [17] was “inactive” in each case. The activity change, positive = activation in assay [15] is 6.86% [at 42.5 µM] (inactive).

In the case of `Cc1sccc1Br`, the Potency result in assay [18], in assay [2], in assay [3], in [4], in assay [5] and in [6] was “inactive” throughout. For the same compound, the Potency result in [19], in assay [7], in assay [9], in assay [10], in assay [13] and in [14] was “inactive” in each case. In addition, the Potency result in assay [16], in assay [20] and in [17] was “inactive” throughout. Moreover, the call in assay [8], in [11] and in assay [12] was inactive. Moreover, in assay [15], the activity change, positive = activation is -1.02% [at 42.5 µM] (inactive).

As for `CC(NC(CCc1ccccc1)C(=O)O)C(=O)N1C(=O)N(C)CC1C(=O)O` (centres undefined), the Potency entry in assay [18], in assay [2], in assay [3], in assay [4], in assay [5] and in assay [6] was “inactive” throughout. Also, the Potency result in assay [19], in assay [7], in [9], in assay [10], in [13] and in assay [14] was “inactive” in each case. In addition, the Potency entry in [16], in assay [20] and in assay [17] was “inactive” in each case. For the same compound, the result in [8], in [11] and in assay [12] was inactive. The activity change, positive = activation in [15] is 2.19% [at 42.5 µM] (inactive).
